# The campaign covered roughly 2,100 compounds. About 770 (37%) were called active. This is one part of the list. Values without a mark were called inactive.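 How the source made its calls: active means by-eye trace score of 1 for enhancers or -1 for inhibitors, so actives lie on both sides (some results past the limit were not filed as active); inactive means score 0, or 3 fluorescent, or 4 baseline rise.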
# Molecular target: G protein-activated inward rectifier potassium channel 2 (Homo sapiens) + G protein-activated inward rectifier potassium channel 1 (Homo sapiens) (UniProt P48051+P48549)
# Sequence (P48051 whole entry, looked up): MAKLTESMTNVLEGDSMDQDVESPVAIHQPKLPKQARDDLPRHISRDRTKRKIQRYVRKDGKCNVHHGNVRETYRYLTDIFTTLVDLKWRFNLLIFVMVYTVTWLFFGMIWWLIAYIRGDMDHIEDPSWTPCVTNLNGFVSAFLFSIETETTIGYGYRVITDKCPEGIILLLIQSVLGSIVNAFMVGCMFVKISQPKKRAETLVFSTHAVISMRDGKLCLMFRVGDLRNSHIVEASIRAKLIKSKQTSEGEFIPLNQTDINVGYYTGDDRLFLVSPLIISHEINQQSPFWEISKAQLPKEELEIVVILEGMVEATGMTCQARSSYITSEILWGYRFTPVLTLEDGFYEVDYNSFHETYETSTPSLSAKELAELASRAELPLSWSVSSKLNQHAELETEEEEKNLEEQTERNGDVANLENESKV
# Sequence (P48549 whole entry, looked up): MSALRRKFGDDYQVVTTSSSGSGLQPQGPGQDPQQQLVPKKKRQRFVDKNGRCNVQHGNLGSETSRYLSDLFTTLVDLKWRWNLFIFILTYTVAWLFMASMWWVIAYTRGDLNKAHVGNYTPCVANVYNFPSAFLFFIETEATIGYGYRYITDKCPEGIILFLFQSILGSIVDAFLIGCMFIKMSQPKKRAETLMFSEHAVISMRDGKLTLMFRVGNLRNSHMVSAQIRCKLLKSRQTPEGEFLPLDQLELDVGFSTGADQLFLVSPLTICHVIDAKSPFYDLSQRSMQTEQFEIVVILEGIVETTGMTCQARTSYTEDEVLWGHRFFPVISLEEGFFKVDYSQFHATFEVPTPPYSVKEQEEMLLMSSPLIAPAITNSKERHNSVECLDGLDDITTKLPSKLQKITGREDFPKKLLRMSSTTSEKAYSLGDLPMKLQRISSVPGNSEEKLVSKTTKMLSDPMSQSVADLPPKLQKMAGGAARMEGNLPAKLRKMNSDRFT
# Assay: GIRK1/2 thallium flux modulators, retest, confirmation, cell-based, HEK293 rmGlu8/hGIRK1/2, FluoZin-2 (AID 623911)
# Conditions: HEK293 rmGlu8/hGIRK1/2, thallium flux FluoZin-2; actives lie on both sides; glutamate co-added at its EC20 level
row,Compound,manual score
1,O=C(C1CCC(Cn2c(=S)[nH]c3ccccc3c2=O)CC1)N1CCN(c2ccccc2)CC1 (stereo not drawn),0
2,CCN(CC)S(=O)(=O)c1csc(C(=O)NCc2ccccc2)c1,0
3,c1cc2c(cc1C1=Nn3c(nnc3C3CCCCC3)SC1)OCO2,0
4,CCCCOC(=O)c1ccc(NC(=S)NC(=O)c2c(Cl)cnn2CC)cc1,1 (active)
5,Cc1ccccc1C(=O)Nc1ccccc1C(=O)N/N=C\c1ccco1,1 (active)
6,Cc1ccc(C)c(OCC(O)CN2C(C)CCCC2C)c1 (stereo not drawn),-1 (active)
7,CCN(CC)S(=O)(=O)c1cccc(-c2n[nH]c(=S)n2/N=C/c2ccc(C(=O)OC)cc2)c1,0
8,CC1CCCCC1NC(=S)Nc1ccc(SC(F)F)cc1 (stereo not drawn),1 (active)
9,Cc1nc(SC2CCOC2=O)c2c(C)c(C)sc2n1 (stereo not drawn),1 (active)
10,COC(=O)c1ccc2c(=O)n(CC3CCCO3)c(=S)[nH]c2c1 (stereo not drawn),0
11,Cc1cc(C)cc(OCC(=O)N2N=C(C(F)(F)F)CC2(O)C(C)(C)C)c1 (stereo not drawn),0
12,CC(C)(C)c1ccc(C(=O)NC(=S)Nc2nc3c(s2)CCCC3)cc1,0
13,Cc1ccc(-c2nnn(CC(=O)NC3CC4CCC3C4)n2)cc1 (stereo not drawn),1 (active)
14,Cc1ccc(OCC(O)Cn2c(=N)n(CCN3CCCCC3)c3ccccc32)cc1 (stereo not drawn),-1 (active)
15,CCOC(=O)CSc1nc2c(sc3ccccc32)c(=O)n1CCCN1CCOCC1,-1 (active)
16,Cc1[nH]n(-c2ccccc2)c(=O)c1N=Nc1nccs1,1 (active)
17,O=C(N/N=C/c1ccccn1)c1ccc(Br)cc1,1 (active)
18,O=C1c2ccccc2C(Nc2ccc3c(c2)OCCO3)N1Cc1ccccc1 (stereo not drawn),-1 (active)
19,Cc1ccccc1NC(=S)NNC(=O)c1csc2c1CCC(C)C2 (stereo not drawn),1 (active)
20,Cc1ccc(OCC(=O)N/N=C\c2ccc(-c3cccc(C(=O)O)c3)o2)c(C)c1,0
21,COc1ccc(C2C(C(N)=O)=C(C)Nc3nc(-c4cccc(Cl)c4)nn32)cc1OC (stereo not drawn),0
22,CCOc1cc(C2NN=C(c3ccc(C)cc3)S2)ccc1O (stereo not drawn),0.5
23,O=C(NC(=S)N(CCc1ccccc1)CCc1ccccc1)c1ccco1,1 (active)
24,CCCC(c1c(C)n(C)n(-c2ccccc2)c1=O)c1c(C)n(C)n(-c2ccccc2)c1=O,0
25,CC(C)N(C(=O)CN(C#N)c1nc(N(C)C)nc(N(C)C)n1)c1ccccc1,0
26,C/C(CC(O)c1ccc2ccccc2n1)=N/O (stereo not drawn),0

row,Compound,manual score
1,COC(=O)c1ccccc1NC(=S)NC(=O)c1ccc(C)cc1,1 (active)
2,CCC(C)(C)n1nnnc1C(c1ccccn1)N1CCCCC1 (stereo not drawn),0
3,Cc1ccc(NC2CC(=O)N(CCc3ccccc3)C2=O)cc1 (stereo not drawn),0
4,COc1ccc(CN(C)CC(=O)NC(=O)NCc2ccccc2)cc1OC,0
5,COC(=O)c1ccc(CSc2nnc(Nc3ccccc3OC)s2)o1,0
6,O=c1c2ccccc2c(C=NCc2ccccn2)c(O)n1-c1ccccc1,0
7,CCn1nc(C(=O)OCC(=O)c2c[nH]c3ccccc23)c2ccccc2c1=O,0
8,CCOc1ccc(-c2nc(-c3cccnc3)no2)cc1OCC,0
9,COC(=O)c1onc(C(=O)c2ccccc2)c1C(=O)OC,-1 (active)
10,C=C(C)C1CC=C(C)/C(=N/NC(=O)COc2cccc(C)c2)C1 (stereo not drawn),1 (active)
11,O=C(NC(=S)Nc1nc2c(s1)CCCC2)c1ccccc1,0
12,CCC/C(=N/NC(=O)c1csc(C)c1C)c1ccc(Cl)s1,0
13,CCc1cc(C(=O)NNC(=S)Nc2cc(C)ccc2C)cs1,1 (active)
14,CC1(C)Cc2ccccc2-c2nnc(SCC(=O)Nc3nc4ccccc4s3)n21,0
15,C=C(C)CNC(=S)Nc1cccc2cnccc12,0
16,CCN1CCCC1CNC(=O)CSCc1nc(-c2ccccc2C)oc1C (stereo not drawn),-1 (active)
17,O=C(CSc1nc(-c2ccccc2)cc(=O)[nH]1)N1CCc2ccccc21,0
18,Clc1ccc(OCCn2ccnc2)c(Cl)c1,0
19,Cc1cccc(-n2ncc3c(NCCc4ccc(S(N)(=O)=O)cc4)ncnc32)c1,0
20,Fc1cccc2sc(Nc3nc4cc5c(cc4s3)OCO5)nc12,0
21,Cc1cccc(NC(=S)N/C(=N/S(=O)(=O)c2ccccc2)c2ccccc2)c1,1 (active)
22,CCOc1cccc(C(=O)NC(=S)Nc2ccccc2)c1,0
23,O=C(NC(=S)NC1CCCCCC1)c1cncc(Br)c1,0
24,CCOc1cc(C(=O)NCc2ccncc2)cc(OCC)c1OCC,0
25,CCOC(=O)C(CC)Sc1nnc(COc2ccc(C)cc2)n1-c1ccccc1 (stereo not drawn),-1 (active)
26,CCOC(=O)C1=C(CC)Nc2ccccc2N=C1NC(=O)c1ccc(S(=O)(=O)N(C)C)cc1,0

row,Compound,manual score
1,O=C(NC(=S)N1CCN(c2ccc(C(F)(F)F)cc2[N+](=O)[O-])CC1)c1cccs1,1 (active)
2,Cc1cccc(S(=O)(=O)Nc2cccc3c2C(=O)c2ccccc2-3)c1,0
3,CN1CCN(C(=S)NC(=O)/C=C/c2cccc3ccccc23)CC1,0
4,O=C1c2cccc3c(O)ccc(c23)C(=O)N1Cc1ccccc1,3
5,Cc1ccc(C(=O)CC(=O)COc2ccc(Cl)cc2C)cc1,1 (active)
6,COc1ccc(OC)c(NC(=O)C2CC(=O)N(c3ccc(Br)cc3)C2)c1 (stereo not drawn),0
7,COc1ccc(C)cc1NC(=O)C(=O)NNC(=O)c1ccco1,1 (active)
8,CCOC(=O)C1(C(C)(C)CC)CC(CSc2nc3ccccc3[nH]2)OC1=O (stereo not drawn),-1 (active)
9,O=C(N/N=C1\CCCc2ccccc21)c1ccc([N+](=O)[O-])cc1,0
10,O=C(NC(Nc1nc2ccc([N+](=O)[O-])cc2s1)(C(F)(F)F)C(F)(F)F)c1ccccc1Cl,0
11,CCc1ccc2c(c1)c(N=NC1=NC(=O)CS1)c(O)n2C,1 (active)
12,CC1CCN(C(C(=O)Nc2ccc3c(c2)OCO3)c2ccccc2)CC1 (stereo not drawn),-1 (active)
13,O=C(NC(=S)Nc1ccccn1)c1cc(-c2ccccc2)nc2ccccc12,0.5
14,COC(=O)CSc1nnc(SCc2ccc(OC)cc2)s1,0
15,CCOC(=O)c1c2n(c3c(NCc4ccccc4)ncnc13)CCCC2,-1 (active)
16,Fc1ccc2nc(Nc3nc4c(F)cc(F)cc4s3)sc2c1,0
17,CCCCn1c(-c2csc3c2CCCC3)n[nH]c1=S,-0.5
18,CCOC(=O)/C(=C/C=C1\Sc2ccccc2N1CC)C(C)=O,3
19,Cc1[nH]c2ccccc2c1CN1CCc2ccccc2C1,0
20,CCOn1c(=O)c(-c2cccs2)[n+]([O-])c2ccccc21,3
21,CCOC(=O)C1=C(NC(=S)NC(=O)c2ccccc2)c2ccccc2CC1C(C)C (stereo not drawn),0
22,COC(=O)c1cc(=O)n(CCc2ccc(OC)cc2)c(=Nc2ccc(F)c(Cl)c2)s1,0
23,CCn1c(SCc2ccc(Cl)cc2)nnc1-c1ccccc1,0
24,O=C(NC(=S)Nc1cc(C(F)(F)F)ccc1Cl)c1ccccc1,0
25,CCNC(=S)Nc1scc(-c2ccccc2)c1C(=O)OCC,1 (active)
26,Clc1ccc(/C=N/Nc2nc(Cl)nc3ccccc23)cc1,0

row,Compound,manual score
1,Cc1ccccc1C(=O)NC(=S)Nc1sc2c(c1C#N)CCCC2,0
2,COc1ccc(-c2ccnc3nc(Sc4ncc(C(F)(F)F)cc4Cl)nn23)cc1,0.5
3,CCOC(=O)C(C)Sc1nnc(-c2c[nH]c3ccccc23)n1C (stereo not drawn),-0.5
4,CCc1sc(NC(=O)CN2CCOCC2)nc1-c1ccccc1,0
5,CCOC(=O)c1[nH]c(C)c(C(=O)NC2CCCCC2)c1C,0
6,O=C(CSc1nc2ccccc2c(=O)n1CC1CCCO1)N1CCN(c2ccccc2)CC1 (stereo not drawn),0
7,C=CCn1c(=S)[nH]c2ccccc2c1=O,1 (active)
8,Cn1ncc2cc(NC(=S)NC(=O)c3ccccc3)ccc21,0
9,CCC(=O)n1nc(-c2cccnc2)nc1NCc1ccc(OC)cc1,0
10,CC1(C)Cc2ccccc2-c2nnc(SCC(=O)N3CCN(c4ccccc4)CC3)n21,0
11,Cc1cc(=S)[nH]c2c(C)cccc12,1 (active)
12,CC(C)(C)CC(C)(C)NCC(O)COc1c(F)cc(Br)cc1F (stereo not drawn),-1 (active)
13,CN1CCN(Cc2cccc(Oc3ccc(Cl)cc3)c2)CC1,0
14,N#CC1=C(N)Oc2n[nH]c(-c3cccs3)c2C1c1ccoc1 (stereo not drawn),0
15,CCCCNC(=S)NC(=O)c1ccc([N+](=O)[O-])cc1,1 (active)
16,NC(=O)c1noc(C(=O)N(CC(=O)NC2CCCC2)Cc2ccc3c(c2)OCO3)c1N,0
17,CCCn1c(SCc2nc3sc(C)c(C)c3c(=O)[nH]2)nc2ccccc2c1=O,0
18,O=C(c1ccc(Br)o1)N1CCN(c2ccc3nnc(-c4ccc(F)cc4)n3n2)CC1,0
19,O=C(/C=C/c1ccccc1)NC(NC(=S)Nc1cccc(Cl)c1)C(Cl)(Cl)Cl (stereo not drawn),1 (active)
20,O=c1cc(CN2CCOCC2)nc(C2CC2)[nH]1,0
21,C=CCNC(=S)Nc1sc2c(c1C(=O)OCC)CC(C(C)C)OC2 (stereo not drawn),1 (active)
22,CC(C)CNC(=S)Nc1ccc(Oc2ccccc2)cc1,1 (active)
23,N#Cc1c(N)nc(SCc2ccccc2)c(C#N)c1-c1ccco1,0
24,CN(CC(=O)Nn1cnnc1)S(=O)(=O)c1ccc(Br)cc1,0
25,CCc1ccc(Nc2nc3ccccc3c(=O)s2)cc1,1 (active)

# Reference: PubChem BioAssay AID623911 (Vanderbilt High Throughput Screening Facility, 2012)
